Measurements taken from PubChem BioAssay AID436 (Emory University Molecular Libraries Screening Center, 2006).
In all, about 72,000 compounds went through this assay and about 350 (0.49%) were called active.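 Rule for the calls: active = activity remaining at or below 50% of control, provided the compound also passes the data quality filters; inactive = the rest, including low values that fail the filters.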 Shown is part of a subset that was picked to be rich in actives.

target: Ubiquitin carboxyl-terminal hydrolase BAP1 (Homo sapiens) (UniProt Q92560); experiment: BAP1 ubiquitin hydrolase activity blockers – biochemical, Ub-AMC fluorescence, kinetic, primary screen (AID 436); details: recombinant BAP1, Ub-AMC hydrolysis fluorescence kinetic; at 20 µM; stronger effect = lower value;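 note: 100% = DMSO wells rate and 0% = substrate alone blank rate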
Sequence (Q92560 whole entry, looked up): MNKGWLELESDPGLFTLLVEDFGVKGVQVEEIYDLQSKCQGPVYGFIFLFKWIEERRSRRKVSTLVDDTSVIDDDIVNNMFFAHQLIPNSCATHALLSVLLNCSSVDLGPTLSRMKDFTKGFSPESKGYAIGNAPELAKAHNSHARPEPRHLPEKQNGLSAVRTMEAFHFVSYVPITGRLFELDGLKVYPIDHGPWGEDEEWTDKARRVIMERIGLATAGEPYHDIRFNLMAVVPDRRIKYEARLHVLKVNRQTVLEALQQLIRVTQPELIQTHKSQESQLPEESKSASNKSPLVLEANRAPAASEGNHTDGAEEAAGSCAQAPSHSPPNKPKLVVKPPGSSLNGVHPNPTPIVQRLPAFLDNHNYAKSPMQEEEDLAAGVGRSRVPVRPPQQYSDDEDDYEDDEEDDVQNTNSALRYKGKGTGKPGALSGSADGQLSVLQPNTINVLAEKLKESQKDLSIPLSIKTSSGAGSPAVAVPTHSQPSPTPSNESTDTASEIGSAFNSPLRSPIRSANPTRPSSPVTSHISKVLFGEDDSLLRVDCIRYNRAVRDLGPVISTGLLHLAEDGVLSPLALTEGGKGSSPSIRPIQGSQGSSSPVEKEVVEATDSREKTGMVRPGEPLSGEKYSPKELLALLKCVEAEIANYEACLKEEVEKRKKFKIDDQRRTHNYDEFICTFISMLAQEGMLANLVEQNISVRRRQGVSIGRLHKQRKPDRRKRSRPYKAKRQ

Activity remaining (% of control), inactive:
COc1ccc(C=Nc2sc(C)c(C)c2C#N)cc1 103%, CCOC(=O)C1C(=O)C=C(C=Cc2cccs2)CC1c1ccccc1 (stereo not given) 107%, O=c1[nH]nc(SCc2ccc(Cl)cc2)c(=O)[nH]1 64.4%, COc1ccc(-c2csc(NC(=O)c3ccc(S(=O)(=O)N4CC(C)CC(C)C4)cc3)n2)cc1C (stereo not given) 92.9%, CC(C)(C)C(=O)Nc1ccc(C(=O)Nc2ccc(Sc3ccc([N+](=O)[O-])cc3)cc2)cc1 57.4%, COc1ccc2cc(C(=O)Nc3cccc(C(F)(F)F)c3)c(=N)oc2c1 72.3%, CN1C(=O)C(=O)/C(=C(/O)c2ccc(F)cc2)C1c1ccc(F)cc1 (stereo not given) 58.4%, Cc1cccc(C)c1OCC(O)CN1CCCCC1 (stereo not given) 59.4%, Cc1ccc(S(=O)(=O)N(CC(O)CN2C(=O)NC(C)(C)C2=O)c2cccc([N+](=O)[O-])c2)cc1 (stereo not given) 74.1%, CC(C)(C)C(=O)Nc1ccc(C(=O)Nc2nccs2)cc1 63.4%, CCc1ccc2oc(-c3cccc(NC(=O)c4ccccc4Br)c3)nc2c1 56.4%, COc1ccc(C2C(N3C(=O)c4cccc([N+](=O)[O-])c4C3=O)C(=O)N2c2ccc(C)c(C)c2)cc1OC (stereo not given) 85.8%, CC1=C(C(=O)OC(C)C)C(c2ccc(O)c([N+](=O)[O-])c2)C2=C(CCCC2=O)N1 (stereo not given) 90.5%, CCOc1ccc(C(=O)Nc2cccc(C(=O)Nc3cccc4ccccc34)c2)cc1[N+](=O)[O-] 71.1%, Cn1c(C#CC(C)(C)O)cc2ccccc21 106%, O=C(Nc1cc2cccc([N+](=O)[O-])c2oc1=O)c1ccccc1[N+](=O)[O-] 61.5%, Cc1ccc(S(=O)(=O)N2CCC(N3CCCCCC3)CC2)cc1 79.2%, Fc1ccc2nc(N3CCCCC3)sc2c1 108%, COCCc1nnc(NC(=O)c2ccc([N+](=O)[O-])cc2)s1 111%, CCN(CC)S(=O)(=O)c1ccc(C(=O)Nc2nc3c(s2)C(=O)CC(C)(C)C3)cc1 55.1%, COc1cc(C2CC(=O)Nc3c2cc(Br)c2ccccc32)cc(Br)c1OC (stereo not given) 57.5%, CCCOC(=O)c1ccc(NC(=O)c2ccc(OC)cc2)cc1 167%, COc1ccc(N2C(=O)CSC2c2cc(Br)ccc2OC)cc1 (stereo not given) 80.4%, CCOc1ccccc1NC(=O)c1c(NC(=O)c2cccs2)sc2c1CCC(C)C2 (stereo not given) 92.6%, Cc1cccc2cc(CN(Cc3cccs3)C(c3nnnn3C3CCCC3)C(C)C)c(=O)[nH]c12 (stereo not given) 57.3%, COC(=O)c1ccc(C(=O)Nc2cccc3c2C(=O)c2ccccc2C3=O)cc1 177%, Cc1ccccc1C(=O)Nc1ccc(C(=O)Nc2cccc(C(F)(F)F)c2)cc1 194%, CC1=C(C(=O)OCCc2ccccc2)C(c2ccc([N+](=O)[O-])cc2)NC(=O)N1C (stereo not given) 72.8%, O=C(NCc1ccccc1)c1nn2c(C(F)(F)F)cc(-c3ccccc3)nc2c1Br 70%, Cc1ccc2cccc(NC(=O)C34CC5CC(CC(C5)C3)C4)c2n1 149%, CCOC(=O)c1c(NC(=O)c2cccnc2)sc2c1CCCC2 131%, COc1cc(NC(=O)COc2ccccc2)c(OC)cc1Cl 141%, CC(C)C(=O)Nc1c2c(nn1-c1ccc(Cl)cc1)CSC2 73.6%, O=C(c1ccccc1)N1CCN(c2ccc([N+](=O)[O-])cc2F)CC1 64.8%, Cc1ccc(S(=O)(=O)NCCN=Cc2ccc3c(c2)OCO3)cc1 99.1%, Cn1c(=N)n(CC(=O)c2ccco2)c2ccccc21 76.8%, O=C(Nc1ccccc1F)c1ccc([N+](=O)[O-])cc1Cl 205%, Cc1ccc(OCC(=O)Nc2ccc(C)c(Cl)c2)cc1C 81.6%, O=C1C2C3C=CC(O3)C2C(=O)N1c1ccc(Br)cc1[N+](=O)[O-] (stereo not given) 77.6%, N#Cc1c(NC(=O)CCCN2C(=O)c3ccccc3C2=O)oc(-c2ccccc2)c1-c1ccccc1 56.8%, O=C(CSc1nc2sc3c(c2c(=O)[nH]1)CCCC3)NCc1ccccn1 170%, NC(=O)c1c(NC(=O)CCCCCN2C(=O)c3ccccc3C2=O)sc2c1CCC2 140%, O=C(Nc1ccc(-c2nc3ccccc3o2)cc1)c1ccc(S(=O)(=O)N2CCCCC2)cc1 288%, Brc1ccc(-c2nc3ccccc3nc2-c2ccccc2)cc1 66.2%, COc1ccccc1NS(=O)(=O)c1cc(C(=O)c2ccc(Br)cc2)ccc1C 78.7%, CCc1ccc(OC(=O)c2cc3cc(Br)ccc3oc2=O)cc1 80.8%, Cc1ccc[n+](CC(=O)c2ccc(Cl)cc2)c1C 57.4%, CCOc1ccc(C(=O)Nc2ccc3c(c2)oc2ccccc23)cc1 144%, CC(C)C(O)(c1ccccc1)c1cc[n+](C)cc1 (stereo not given) 229%, CC(=O)c1cccc(S(=O)(=O)N2CCC(n3nnc4cc(F)ccc43)CC2)c1 84.8%, CC(=O)NCCN1C(=O)C(=O)/C(=C(/O)c2ccc(Cl)cc2)C1c1ccccc1F (stereo not given) 108%, S=c1[nH]nc(COc2ccccc2)o1 52.5%, CCOC(=O)c1c(NC(=O)c2cc3ccccc3oc2=O)sc(C(=O)CC)c1C 49.7%, CC(C)(C)C(O)Cn1c(=N)n(Cc2ccc(Cl)cc2)c2ccccc21 (stereo not given) 201%, COc1ccc(-c2nc3cc(C)ccc3o2)cc1N=Cc1cccc(OC)c1O 160%, O=C(Nc1nc2ccccc2s1)C1CC(=O)N(c2ccccc2Cl)C1 (stereo not given) 204%, O=C(O)CCC(=O)Nc1ccc([N+](=O)[O-])cc1 64.9%, COC(=O)c1sc(-c2ccccc2)cc1NC(=O)c1ccc(S(=O)(=O)N2CCOCC2)cc1 193%, CCOc1ccc(Nc2cc(C)nc3ncnn23)cc1 112%, COc1ccc(Cn2c(NCCO)nc3c2c(=O)n(C)c(=O)n3C)cc1 103%, O=C(Oc1ccc2ccccc2c1Br)c1ccncc1 56.6%, Cc1cc(=O)oc2cc(OC(=O)c3ccc([N+](=O)[O-])cc3Cl)ccc12 479%

Activity remaining (% of control), active:
CCC(c1nnnn1C1CCCC1)N(Cc1cccs1)Cc1cc2cccc(C)c2[nH]c1=O (stereo not given) 49.7%, Fc1ccc2nc(Nc3nc4c(s3)CCCC4)sc2c1 43.8%, O=c1c2ccccc2nc(CSc2nnnn2-c2ccccc2)n1-c1ccccc1 37.5%
